This is part of a sample that, as a whole, favours compounds with a hit. Of some 83,000 tested, about 20% had one in any assay.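 Activity criterion: percent growth below 10, measured after cells in 96-well plates were exposed to a single compound concentration for 48 hours.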 A number with no mark means an inactive call. Activity calls are given as the source filed them.

Common to all, as to test: NCI-60 one-dose screen, 48 h (100 = growth as untreated, 0 = no growth, -100 = all killed)
What all share (details): 10 µM unless noted

In assay [1] the test system is SR leukemia.
The subject of assay [2] is RPMI-8226 leukemia.
Assay [3] has as its system OVCAR-8 ovarian.
Assay [4] concerns OVCAR-5 ovarian.
The test system of assay [5] is OVCAR-4 ovarian.
Assay [6] relates to SK-OV-3 ovarian.
Assay [7] relates to IGROV1 ovarian.
In assay [8] the test system is OVCAR-3 ovarian.
Assay [9] has as its system HS 578T breast.
Assay [10] concerns NCI/ADR-RES ovarian.
The test system of assay [11] is T-47D breast.
Assay [12] deals with BT-549 breast.
The subject of assay [13] is MDA-MB-435 melanoma.
For assay [14], the system named is SW-620 colon.
The test system of assay [15] is MCF7 breast.
Assay [16] concerns HCT-116 colon.
Assay [17] relates to HCC-2998 colon.
For assay [18], the system named is KM12 colon.
For assay [19], the system named is MDA-MB-468 breast.

`CC1(C)CC[C@]2(C(=O)O)CC[C@]3(C)C(=CCC4[C@@]5(C)C[C@@H](O)[C@@H]6OC(c7ccc(F)cc7)OC[C@@]6(C)C5CC[C@]43C)C2C1` (some centres not stated): the growth is 7.73% (active) in assay [1]; 9.02% (active) in assay [2]; 29.3% in [3]; 63.4% in assay [4]; 44% in assay [5]; 85.7% in [6]. Also, the growth in assay [7] is 43.4%; in assay [8] it was 24%; in assay [9], 48.1%; in assay [10] it was 30.2%; in assay [11] it was 33.3%; in [12], 26%. Moreover, the growth in [13] is 48.9%; in assay [14], 23.7%; in assay [15], 12.8%; in assay [16], 8.81% (active); in [17], 18.1%; in assay [18], 12.3%. Moreover, in assay [19], the growth was 13.7%.
On to `CC(=O)c1c(N)c(C#N)cn1-c1ccc(Cl)cc1Cl`, for which the growth is 90.8% in assay [1]; 105% in assay [2]; 98.2% in [3]; 100% in assay [4]; 106% in assay [5]; 89.1% in assay [6]. Moreover, the growth is 96.5% in assay [7]; 120% in assay [8]; 110% in assay [9]; 108% in assay [10]; 95.1% in [11]; 104% in [12]. For the same molecule, the growth in [13] was 102%; in [14] it was 102%; in assay [15] it was 100%; in assay [16], 99.1%; in assay [17], 114%; in assay [18] it was 95.8%. Also, the growth in assay [19] was 97.1%.
Take `CCCCCCCS(=O)(=O)N1CCCC(C(=O)Nc2nc3ccc(NC(=O)c4ccc(F)c(OC)c4F)cc3s2)C1` (configuration not stated): the growth is 60.6% in assay [1]; 41.3% in [2]; 6.24% (active) in assay [3]; 65.1% in assay [4]; 29.8% in assay [5]; 57.4% in [6]. Further, the growth in assay [7] was 60.3%; in [8] it was 40.2%; in [9], 25.2%; in assay [10] it was 46.8%; in assay [11], 41.9%; in assay [12] it was 55.8%. Moreover, the growth in assay [13] is 72.2%; in assay [14] it was 64.6%; in assay [15], 27.6%; in assay [16], 25.1%; in assay [17], 58.2%; in assay [18], 63.8%. In assay [19], the growth is -4.4% (active).
Regarding `Cc1cc(=O)oc2cc(OCCCCOc3ccc(/C=C/C(=O)Nc4ccccc4N)cc3)ccc12`, the growth in [1] was 56.4%; in assay [2], 18.7%; in assay [3], 85.2%; in assay [4], 84.8%; in assay [5], 73.1%; in assay [6] it was 92.1%. Further, the growth in assay [7] was 81.7%; in assay [8], 64.9%; in [9], 118%; in assay [10] it was 74.3%; in [11] it was 31.4%; in [12], -23.9% (active). For the same molecule, the growth in assay [13] was 78.3%; in assay [14], 71.9%; in [15] it was 18.6%; in assay [16], 45.6%; in assay [17], 89%; in assay [18] it was 31.2%. Also, the growth in assay [19] is 34.2%.
On to `Cc1ccc(Cc2cnc(NC(=O)c3ccc(/C=C4\SC(=S)N(C)C4=O)cc3)s2)cc1`, for which the growth in assay [1] was 30%; in assay [2], 31.4%; in assay [3], 35.3%; in assay [4] it was 34.3%; in assay [5], 48.2%; in [6] it was 29.3%. Further, the growth in [7] is 33%; in assay [8] it was 3.26% (active); in assay [9], 39.2%; in assay [10], -28.5% (active); in assay [11], 23.9%; in assay [12], 37.9%. The growth in assay [13] was -18.7% (active); in [14] it was 35.8%; in assay [15], 19.6%; in [16] it was 22.7%; in assay [17], 41.1%; in assay [18] it was 11.2%. Further, the growth in [19] was 4.76% (active).
Consider `Nc1cccc(SCc2cc3ccccc3[nH]c2=O)c1`, for which the growth in assay [1] is 36.5%; in assay [2] it was 33.1%; in assay [3] it was 56.7%; in [4], 63.6%; in [5], 44.1%; in [6] it was 80%. Moreover, the growth in assay [7] was 72.9%; in assay [8], 65.2%; in assay [9] it was 78.2%; in assay [10], 67.8%; in assay [11] it was 33.3%; in assay [12], 46.7%. In addition, the growth is 30.5% in [13]; 23.5% in [14]; 37.4% in assay [15]; 50.3% in assay [16]; 26.8% in assay [17]; 0.625% (active) in [18]. Moreover, the growth in [19] is 45.9%.
In the case of `COc1cc2c(c(OC)c1OC)C(=O)CC(c1cccc(NC(=O)c3cc(NC(=O)[C@@H](N)CO)ccc3C)c1)O2` (some centres not stated), the growth is 100% in assay [1]; 108% in [2]; 104% in assay [3]; 101% in [4]; 112% in assay [5]; 111% in assay [6]. In addition, the growth in assay [7] is 114%; in assay [8], 121%; in assay [9], 110%; in assay [10] it was 104%; in assay [11], 110%; in assay [12], 121%. In addition, the growth is 120% in [13]; 119% in assay [14]; 103% in assay [15]; 116% in assay [16]; 115% in assay [17]; 108% in [18]. The growth in [19] was 92.6%.
`CN(C)c1nc(NCCNS(=O)(=O)c2ccc(C3=Nc4c(N)nc(N)nc4NC(c4ccc(C(F)(F)F)cc4)C3)cc2)nc(Nc2ccc(F)cc2)n1` (configuration not stated): the growth was -23.2% (active) in [1]; -13.1% (active) in assay [2]; 32.8% in assay [3]; 29.5% in assay [4]; 31.3% in [5]; 49.8% in [6]. In addition, the growth in assay [7] was 35.8%; in assay [8], 23%; in [9] it was 27.1%; in assay [10] it was 92.9%; in [11], 9.22% (active); in [12] it was 19.3%. Moreover, the growth in assay [13] was 9.17% (active); in assay [14], 11.7%; in assay [15], -28.2% (active); in [16] it was 2.12% (active); in assay [17] it was -32.1% (active); in assay [18] it was -4.83% (active). Further, in assay [19], the growth was -46.2% (active).

These data come from PubChem BioAssay (NCI).
